Reference: PubChem BioAssay AID1069 (NMMLSC, 2008)
Calls of active or inactive are those of the source.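 How the source made its calls: active means high combined rank on largest and smallest cell-count-weighted shift across three tests, rank score above 45, floors 50 and 25 (some results past the limit were not filed as active); inactive means the rest.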

Test: activators of LNCaP cell differentiation, retest, confirmation, side scatter shift, flow cytometry (AID 1069);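 further: LNCaP human prostate cancer cells in low-serum medium with charcoal-stripped FBS; percent of cells with raised granularity gated so DMSO controls show 10%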
Conditions: 4 d, stronger effect = higher value

SMILES	side scatter shift (at 100 µM)	side scatter shift (side scatter shift, at 10 µM) [%]
Cc1oc(-c2cccc(Cl)c2)nc1CN1CCC(C(=O)NCC2CCCO2)CC1 (stereo unspecified)	33.9% (inactive)	8.8
CN(CCNC(=O)C1CC(=O)N(c2ccc(F)c(Cl)c2)C1)Cc1ccccc1 (stereo unspecified)	62% (active)	3.65
COC(=O)c1ccccc1S(=O)(=O)N(Cc1cc2cc3c(cc2[nH]c1=O)OCO3)C1CCCCC1	50% (inactive)	8.05
CCc1ncc(C(O)c2cccc(OC)c2OC)n1C (stereo unspecified)	1.4% (inactive)	5.25
O=C(O)C1CCCCC1C(=O)Nc1cnn(Cc2ccccc2)c1 (stereo unspecified)	19% (inactive)	5.15
COc1ccc(-c2cc(C(F)(F)F)nc(N3CCN(c4ccc(F)cc4)CC3)n2)cc1OC	22.3% (inactive)	3.05
Cn1nc(-c2ccc(Cl)cc2)c2cc(C(=O)NCCCN3CCOCC3)sc21	63.6% (active)	27.4
CCOC(=O)C1=C(C)Nc2nc(SC)nn2C1c1ccc(C(=O)OC)cc1 (stereo unspecified)	7.7% (inactive)	7.15
CCC(C(=O)Nc1ccccc1OC)n1c(C(=O)OC)cc2ccsc21 (stereo unspecified)	12.2% (inactive)	2.5
COc1ccc2cc3c(N)nn(C(=O)Cc4ccccc4OC)c3nc2c1	20% (inactive)	8.05
Cc1ccc(-n2c(SCC(=O)Nc3nccs3)nc3c(c2=O)SCC3)cc1	16.9% (inactive)	9.7
CCOc1ccc2ccccc2c1C(=O)N1CCN(c2ccccc2)CC1	21.1% (inactive)	1.7
Cc1oc(-c2cccc(Cl)c2)nc1CN1CCC(C(=O)NCc2cccnc2)CC1	28.9% (inactive)	8.3
COc1ccc(-n2c(C)nc3c(cnn3-c3ccc(Cl)cc3)c2=O)cc1	4.4% (inactive)	5.6
COc1ccc(CN2C(=O)C(O)(CC(=O)c3c(C)n[nH]c3C)c3ccccc32)cc1OC (stereo unspecified)	9.9% (inactive)	6.45
CCOc1ccc(C(=O)Nc2ccc(Cl)cn2)cc1Cl	22% (inactive)	2.75
Cc1ccc(Cl)cc1N1CCN(C(=O)c2cc3c(=O)n(C)c4ccccc4c3n2C)CC1	12.9% (inactive)	22.5
CCOC(=O)c1sc2ncnc(N3CCN(c4ccc(OC)cc4)CC3)c2c1C	25% (inactive)	9.55
CCc1ccc(-c2nc(CN3CCCC(C(=O)O)C3)c(C)o2)cc1 (stereo unspecified)	12.4% (inactive)	9
N=c1c(C(=O)NC2CCCC2)cc2c(=O)n3ccccc3nc2n1C1CCCC1	16.7% (inactive)	7.85
Cn1c(=O)cc(SCC(=O)NCCCN2CCN(c3ccccc3F)CC2)c2ccccc21	70.5% (active)	12.8
CCc1ccc(-c2nc(CN3CCC(C(=O)N4CCN(c5ccccn5)CC4)CC3)c(C)o2)cc1	30% (inactive)	32.4
CCOC(=O)c1c(C)n(C)c2ccc(OCC(O)CNC(CC)CO)cc12 (stereo unspecified)	58.6% (active)	3.3
Cc1ccccc1CS(=O)(=O)CCC(=O)NCCCN1CCN(c2ccccc2F)CC1	56.5% (active)	6.05
CCOC(=O)c1c(NCc2ccc3c(c2)OCO3)c2ccccc2[nH]c1=O	12.8% (inactive)	4.75
CCN(CC)CCNC(=O)c1ccc(N2CCCCC2)c(NS(=O)(=O)c2ccc(C)cc2)c1	17.6% (inactive)	38.6
O=C(Cn1cc2c(n1)CCCC2)NCCCN1CCN(c2ccccc2F)CC1	56.4% (active)	4.95
N#C/C(=C\c1ccc(O)c(O)c1)C(=O)NCCCc1ccccc1	28.9% (inactive)	7.05
